The values below come from article PMC4552634, “A New Set of Chemical Starting Points with Plasmodium falciparum Transmission-Blocking Potential for Antimalarial Drug Discovery” (PLoS ONE, 2015).

Screen size: about 13,000 compounds; about 3,200 (25%) showed an effect of 50% or more. The list shows a part of the results.

The test has as its system P. falciparum stage V gametocytes. More on the design: BacTiter-Glo ATP luminescence viability of purified stage V gametocytes in 384-well plates, per cent inhibition versus DMSO. To be noted: 48 h, 5 µM; inhibitor.
Regarding `CS(=O)(=O)n1c(CN2CCN(c3ncc(C(F)(F)F)cc3Cl)CC2)nc2ccccc21` [TCMDC-134291], the % Inhibition (usually the relative decrease from the control value, in per cent) is on record as 88.45%. The value for `CC1(C)CCCN(C(=O)Cc2ccc3c(c2)CCCC3)C1CN1CC=CC1` (stereo not drawn) [TCMDC-131637] was 3.216%; that for `CCN(CC)CCNC(=O)c1ccc(NC(=O)c2cc(-c3ccncc3)nc3ccccc23)cc1` [TCMDC-124495] was 0.6549%; that for `CC(C)Sc1nncc(-c2cnnc(SC(C)C)n2)n1` [TCMDC-123740] was 3.174%. `CCOc1cc(C(=O)NC2CC(C)(C)N(C)C(C)(C)C2)ccc1-c1nc2cc(Cl)c(Cl)cc2[nH]1` [TCMDC-140058]: the “% Inhibition” value is listed as 24.71%. As to `CCCC(C)NC(=O)[C@H](CC1CCCCC1)NC(=O)c1ccc(O)c(-c2ccc(OC)cc2)c1` (stereo partly drawn) [TCMDC-140801], the “% Inhibition” value was 27.46%. The value for `O=C(/C=C/c1ccc(Cl)c(Cl)c1)NCCCCCN1CCCN(C(=O)Nc2ccc(Br)cc2)CC1` [TCMDC-135761] was -59.24%; that for `CCCC1N=C(N)N=C(N)N1c1ccccc1` (stereo not drawn) [TCMDC-131293] was -19.04%.

Consider `CN1CCC(C(=O)N(Cc2ccc(-c3ccc(CNCCc4ccc(S(C)(=O)=O)cc4)cn3)cc2)Cc2cccc(F)c2)CC1` [TCMDC-141507], for which the “% Inhibition” value came out at 85.53%. On to `CCOc1cc(/C=N/Nc2nc3ccccc3[nH]2)ccc1OCc1ccc([N+](=O)[O-])cc1` [TCMDC-124191], for which the “% Inhibition” value is listed as -53.42%. Take `COc1ccc(-n2ncc(C(=O)N3CCC4(C3)C(=O)N(c3ccccc3)c3ccccc34)c2C)cc1` (stereo not drawn) [TCMDC-134122]: the “% Inhibition” value is given as -6.778%. As for `CCCC(C)NC(=O)[C@H](Cc1ccccc1)NC(=O)c1ccc(O)c(-c2ccc(OC)cc2)c1` (some centres unmarked) [TCMDC-140800], the “% Inhibition” value is recorded as 19.41%. Take `Clc1ccc2nc(-c3cccnc3)[nH]c2c1` [TCMDC-142012]: the “% Inhibition” value is listed as 6.492%. Then `CC1(C)N=C(N)N=C(N)N1OCCCOc1ccc([N+](=O)[O-])cc1` [TCMDC-131610], with 2.796%; and `O=C(/C=C/c1ccc(Cl)c(Cl)c1)N1CCC(CCN2CCC(c3c[nH]c4ccncc34)CC2)CC1` [TCMDC-140075], with 91.37%.

`CCOC(=O)c1[nH]c(-c2ccc(Cl)cc2)nc1NC(=S)NCCCN1CCOCC1` [TCMDC-138877]: the “% Inhibition” value amounted to 37.64%. The value for `COC(=O)c1cccc(CNCc2cccc(-c3ccc(-c4nc5cc(C(F)(F)F)ccc5[nH]4)cc3)c2)c1.O=C(O)C(F)(F)F` [TCMDC-132955] was -38.35%; that for `COc1ccc(CN2C(=S)N(Cc3ccccc3)C(=O)C2CC(=O)Nc2ccccc2)cc1OC` (centres unmarked) [TCMDC-123874] was 33.25%; that for `CC(C)c1ccc(CN2CCCCC(NC(=O)c3cc(-c4ccccc4F)cs3)C2)cc1` (centres unmarked) [TCMDC-134462] was -8.212%. In the case of `Nc1nc(N)c2c(ccc3c2ccn3Cc2ccccc2)n1` [TCMDC-141977], the “% Inhibition” value was 66.05%. Turning to `CCNc1cc(C(=O)N[C@@H](Cc2ccccc2)[C@H](O)CNC2(Cc3cccc(Cl)c3)CCC2)cc(N2CCCCS2(=O)=O)c1` [TCMDC-135383], the “% Inhibition” value worked out at 17.64%. On to `c1ccc(CCNCc2cccc(-c3ccccc3CNCc3ccc4c(c3)OCO4)c2)nc1` [TCMDC-140068], for which the “% Inhibition” value is on record as 70.81%. As for `CC1(C)N=C(N)N=C(N)N1OCCCc1cc(Cl)c(Cl)cc1Cl` [TCMDC-131696], the “% Inhibition” value is reported as 1.916%.

On to `CC(CN(C)C)C(=O)Nc1ccc(-c2cccc(-c3nc4ccccc4[nH]3)c2)cc1` (centres unmarked) [TCMDC-137099], for which the “% Inhibition” value was found to be -5.672%. `COC(=O)c1cc(OC)c(OC)cc1NC(=O)NC12CC3CC(CC(C3)C1)C2` [TCMDC-124384]: the “% Inhibition” value is given as -44.27%.

With `CS(=O)(=O)Nc1cccc(-c2cnc3[nH]cc(-c4ccc(C(=O)O)cc4)c3c2)c1` [TCMDC-136215], the “% Inhibition” value is given as -36.34%. Then `Cc1cc(N2CCCCC2)nc2ccc(NC(=O)c3cccc([N+](=O)[O-])c3)cc12` [TCMDC-124423], with 6.095%.

Turning to `Cc1nc2nc(N)nc(N)c2c(C)c1Cc1ccc(C(N)=O)cc1` [TCMDC-137641], the “% Inhibition” value is on record as 15.14%. The value for `Cc1ccc(C2=NNC3(S2)C(=O)Nc2ccc(C)cc23)cc1` (centres unmarked) [TCMDC-123866] was 44.96%. With `Cc1cc(N[C@@H](Cc2ccccc2)C(=O)NCCOc2ccccc2)nc(Nc2ccccc2)n1` [TCMDC-134735], the “% Inhibition” value is 6.483%. The value for `O=C(N[C@@H](Cc1ccccc1)C(=O)NCc1cccc2ccccc12)c1ccc(O)c(-c2ccc(Cl)c(Cl)c2)c1` [TCMDC-140877] was 23.34%; that for `O=C(NC1CCN(Cc2ccc(O)cc2)CC1)c1ccc(Cl)c(Cl)c1` [TCMDC-141735] was 18.11%; that for `COc1ccccc1N1CCN(Cc2c(O)ccc3cc(Br)ccc23)CC1` [TCMDC-123565] was 17.32%.

Turning to `CCC(C)c1ccc(-n2c(Nc3ccccc3)nc3cc(S(N)(=O)=O)ccc32)cc1` (centres unmarked) [TCMDC-135490], the “% Inhibition” value is recorded as -10.42%. Then `CC(=O)C1(c2ccccc2)CCN(CCC2(c3ccc(Cl)c(Cl)c3)CN(C(=O)Nc3cc(F)cc(F)c3)CCO2)CC1` (stereo not drawn) [TCMDC-135332], with -16.09%; and `O=c1cnc2ccc(F)cc2n1CCN1CCC(NCc2cc(-c3ccccc3)cs2)CC1` [TCMDC-135134], with -21.73%.

As to `OC(c1ccccc1)C1CN(CCC2CC3CCC2C3)CCC1(O)c1ccccc1` (centres unmarked) [TCMDC-131996], the “% Inhibition” value amounted to -67.18%. For `CC(C)CNCc1ccc(-c2ccc(CN(C(=O)NC3CCCCC3)C3CCN(Cc4ccccc4)CC3)cc2)cc1` [TCMDC-140635], the “% Inhibition” value is recorded as 103.7%. The value for `O=c1ccc2ccc(F)c3c2n1CC3CN1CCC(NCc2cccc(-c3ccccc3F)c2)CC1` (centres unmarked) [TCMDC-134405] was -31.68%.

Regarding `O=C(Nc1cccc(OCc2ccccc2)c1)c1ccc(CN2CCC(Cc3ccccc3)CC2)cc1` [TCMDC-136885], the “% Inhibition” value is on record as -23.99%. The value for `CC(=O)Nc1ccc(S(=O)(=O)Nc2ccc(Nc3nc(C)cc(N(C)C)n3)cc2)cc1` [TCMDC-124951] was -47.31%; that for `CCCCCCC(N)c1ccc(OCCCOc2ccc(C(N)CCCCCC)cc2)cc1` (stereo not drawn) [TCMDC-137621] was 121.4%.

For the compound `O=C(O[C@H]1CN[C@H](C#Cc2cc3ncnc(Nc4ccc5c(ccn5S(=O)(=O)c5cccs5)c4)c3s2)C1)N1CCOCC1` [TCMDC-134691], the “% Inhibition” value is listed as 26.92%. Take `COc1ccccc1CCNc1nc(C)cc(N[C@@H](Cc2ccccc2)C(=O)NCc2cccc(F)c2)n1` [TCMDC-134893]: the “% Inhibition” value is recorded as 92.55%. In the case of `Nc1c2c(nc3ccc(NC(=O)Cc4ccccc4)cc13)CCCC2` [TCMDC-139055], the “% Inhibition” value is given as 81.23%. The value for `COCCNCc1cccc(C#Cc2cc3ncnc(Nc4ccc(OCc5cccc(F)c5)c(Cl)c4)c3s2)n1` [TCMDC-138842] was 7.186%. As for `COc1ccc(CC2(CO)CCN(Cc3ccc(O)c(Cl)c3)CC2)cc1` [TCMDC-124684], the “% Inhibition” value is reported as -47.93%. For the compound `O=C(NC1CC1)c1ccc(N2CCCCN2CCc2ccccc2)c(C(F)(F)F)c1` [TCMDC-135276], the “% Inhibition” value came out at 0.5792%.

With `Cc1cc(-c2ccc(NC(=O)N3CCc4cc(Br)c(N5CCN(C)CC5)cc43)cc2)cc(C)n1` [TCMDC-139279], the “% Inhibition” value worked out at 26.15%. The value for `Cc1ccccc1CNCC(O)c1cccc(C(F)(F)F)c1` (centres unmarked) [TCMDC-140393] was 2.038%. With `Cc1cccc2nc(-c3ccc(-c4cccc(NC(=O)NCc5cccc(F)c5)c4)s3)[nH]c12` [TCMDC-133285], the “% Inhibition” value came out at -13.08%. `COc1cc(F)c2ncc(Cl)c(CCN3CCC(NCc4cc5c(cn4)OCCO5)CC3)c2c1` [TCMDC-134284]: the “% Inhibition” value turned out to be 7.425%.

Consider `COc1ccc2nc(C)cc(NN=Cc3ccccc3[N+](=O)[O-])c2c1` [TCMDC-142087], for which the “% Inhibition” value turned out to be 48.43%. As for `COc1cc(F)c2ncc(F)c([C@@H](O)CN3CCC(NCc4cc5c(cn4)OCCO5)CC3)c2c1` [TCMDC-135378], the “% Inhibition” value is listed as -21.41%. Take `CN(Cc1ccccc1)C1CCCN(c2cc(NC(=O)c3cccs3)ccn2)C1` (centres unmarked) [TCMDC-135007]: the “% Inhibition” value turned out to be -39.99%. Then `CCCO[C@H](C(=O)OC)[C@@H](CC1Cc2ccccc2C1)C(=O)NCCC1=CCCCC1` [TCMDC-140419], with -16.75%. As for `Cc1ccc(NC(=O)c2cc(S(=O)(=O)NC(C)(C)C)ccc2C)nc1` [TCMDC-125009], the “% Inhibition” value turned out to be 54.13%. As to `CO/C(=C\C=C\c1cc2cc(Cl)c(Cl)cc2[nH]1)C(=O)NCCCN(C)CCN(C)c1ccccc1` [TCMDC-139497], the “% Inhibition” value is listed as -12.25%. Then `COc1ccc2nc(C)cc(NCc3ccc4ccccc4c3)c2c1.Cl` [TCMDC-138977], with 6.085%; and `N#CCCN1CCN(Cc2cccc(-c3ccc(-c4nc5ccccc5[nH]4)s3)c2)CC1.O=C(O)C(F)(F)F` [TCMDC-133871], with -9.564%. For the compound `CCOc1cc(CC)ccc1C1CCN(CCN2CCC(CNC(=O)c3ccc(-c4ccc(C#N)cc4)cc3)CC2)CC1` [TCMDC-138847], the “% Inhibition” value is listed as 107.7%.

Regarding `CC1(C)CCC(C)(C)c2c1ccc(C1CCN(CCCCNC(=O)c3ccc(-c4ccc(Cl)cc4)cc3)CC1)c2O` [TCMDC-135483], the “% Inhibition” value amounted to 86.31%. With `COc1ccc(-c2cnc3ccc(N4CCCC4)nn23)cc1OC.O=CO` [TCMDC-134177], the “% Inhibition” value is 42.14%. The value for `COc1ccc(-c2cc3ncnc(N4CCN(CCN5CCCC5)CC4)c3s2)cc1` [TCMDC-125055] was -2.838%; that for `Clc1cc(Nc2ncnc3sc(C#Cc4ncc[nH]4)cc23)ccc1OCc1ccccn1` [TCMDC-135429] was -6.463%; that for `COc1ccc(NC(=O)NC2CCN(CCCOc3cc(C)nc4ccccc34)CC2)cc1OC` [TCMDC-136281] was 77.42%. As for `O=C(NCCCCN1CCC(c2ccc(C(F)(F)F)cc2C(F)(F)F)CC1)c1ccc(NC(=O)c2ccc(Cl)cc2)cc1` [TCMDC-138343], the “% Inhibition” value is given as -51.81%. Then `COC(=O)c1ccc(CCCNCC(O)c2cccc(C(F)(F)F)c2)cc1` (centres unmarked) [TCMDC-131462], with 1.956%. `COc1ccc(CNC2Cc3ccccc3C2)cc1-c1ccc(S(=O)(=O)NCCN2CCCC2)s1` [TCMDC-132258]: the “% Inhibition” value was 106.2%. Then `FC(F)(F)COc1c(CCNCCCCNCCc2ccc3ccccc3c2OCC(F)(F)F)ccc2ccccc12` [TCMDC-137169], with 119.3%. Then `CC(C)c1ccc(NC(=O)c2ccc(C(=O)NCC3CCN(CC4CCCCC4)CC3)cc2)cc1` [TCMDC-136753], with 4%; and `O=C(Nc1cccc(CN2CCCN(Cc3ccc4c(c3)OCO4)CC2)c1)c1cc2ccccc2s1` [TCMDC-141865], with 83.34%. `Cc1cc(N[C@@H](Cc2ccccc2)C(=O)NCc2cccc(F)c2)nc(Nc2ccccc2)n1` [TCMDC-134857]: the “% Inhibition” value is recorded as -8.236%. Then `CCN(CC)CCN(Cc1ccc(-c2ccc(C(F)(F)F)cc2)cc1)C(=O)Cn1c(SCc2ccc(F)cc2)nc(=O)c2sccc21` [TCMDC-140572], with 78.9%.
